In the library only some 4.2% were active in any assay of this set; here they are far more common.
Sfp inh – inhibitors of Bacillus subtilis Sfp phosphopantetheinyl transferase; Q9F4F7; Biochemical Sfp PPTase activity, qHTS; Potency, µM, for the others: largest response in the series, negative = inhibition, usual class: inhibitors; 3.5% of 310,000 active; AID 1490;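 note: the enzyme is Sfp with the accession as filed and its product quenches rhodamine fluorescence; 0% = enzyme reaction without inhibitor and -100% = no enzyme wells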
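With Hepes-Na pH 7.6 buffer containing 10 mM MgCl2, Sfp (15 nM) modified BHQ-2-YbbR (12.5 uM) using rhodamine-CoA (5 uM). Two reads 30 minutes apart at 525/598 nm yielded each well's rate.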
ALOX12 inh – blocks human arachidonate 12S-lipoxygenase; Potency, µM (series often up to 108 µM), inactives show at the highest dose activity change, negative = inhibition, actives largely listed as inhibitors; 1.1% of 580,000 active; purified 12hLO, xylenol orange hydroperoxide absorbance; P18054
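Purified human 12hLO (150 nM final) in 25 mM Hepes, 0.01% Triton X-100, pH 7.0 was preincubated 15 min at room temperature with compound. Then 40 uM arachidonic acid was added, 30 min. Hydroperoxide was read by Fe-XO absorbance ratio 573/405 nm.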
PLK1 PBD block – PLK1 (human) polo-box domain binding inhibition; P53350; Plk1 PBD binding of FITC phosphopeptide, fluorescence polarization; Potency, µM, without a hit: max response, negative = inhibition, hits mostly inhibitors; 2.8% of 360,000 active; note: series mostly up to about 57 µM; nearly all actives have a fitted effect of over 65% in size
VDR inhibitor – vitamin D3 receptor (human) inhibition. VDR-SRC2-3 peptide fluorescence polarization, 2 h. 0.93% of 400,000 active. Potency, µM, inactives show max response, negative = inhibition, actives largely listed as inhibitors. AID 504847
Target sequence (P11473 whole entry, looked up): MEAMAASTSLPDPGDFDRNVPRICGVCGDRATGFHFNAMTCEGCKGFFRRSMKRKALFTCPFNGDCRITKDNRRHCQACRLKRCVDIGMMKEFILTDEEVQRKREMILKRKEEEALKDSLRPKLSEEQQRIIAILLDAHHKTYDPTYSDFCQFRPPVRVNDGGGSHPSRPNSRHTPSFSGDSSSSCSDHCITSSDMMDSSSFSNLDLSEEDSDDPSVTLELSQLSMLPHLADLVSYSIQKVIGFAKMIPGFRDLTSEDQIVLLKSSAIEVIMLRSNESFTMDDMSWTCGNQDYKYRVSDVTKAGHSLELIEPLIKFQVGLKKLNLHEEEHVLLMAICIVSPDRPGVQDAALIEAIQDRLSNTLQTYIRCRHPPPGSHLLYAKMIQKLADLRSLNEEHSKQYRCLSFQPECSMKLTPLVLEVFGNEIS
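Two reagent solutions held at 4 deg C in the dark were dispensed, compounds pinned at 23 nl, and the mixture incubated 2 h at room temperature. Read-out: fluorescence polarization of VDR–SRC2-3 peptide binding.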
* marks the source's active call; other numbers are inactive results; [ ] = dose if it differs, or a comment. Calls come from the whole dose curve; as a rule, active = well fitted curve in the direction sought with a large enough effect; inconclusive = small, poorly fitted or top-dose-only effect, or another doubt; inactive = no such curve, though single readings can be large; an effect the other way counts as inactive or inconclusive. Unless noted, % is set by controls: 0 for no effect and ±100 for the full control effect; potency is the fitted concentration of half-maximal effect.

For O=C(c1cc(COc2cccc3cnccc23)on1)N1CCC(c2ccccc2Cl)C1 (stereo not given) the results were Sfp inh -18%, ALOX12 inh -4%, PLK1 PBD block -3% and VDR inhibitor -21%.
COc1ccc(CN2CCC(n3cc(C(=O)N4CCCCC4)nn3)CC2)c(OC)c1 was read as ALOX12 inh 10%.
For COc1cccc(/C=C2/C(=O)NN(c3ccccc3)C2=O)c1 the results were Sfp inh inconclusive, PLK1 PBD block 5.3µM* and VDR inhibitor inconclusive.
Screening CCc1ccccc1NC(=S)NN returned Sfp inh -28% and ALOX12 inh -23%.
For COc1ccc(C)cc1S(=O)(=O)Nc1cccc(C)c1 the results were Sfp inh 20%, ALOX12 inh -1%, PLK1 PBD block 0% and VDR inhibitor 14%.
Screening COc1ccccc1C1=Nn2c(nnc2-c2ccccc2O)SC1 returned Sfp inh -14%.
CC(=O)c1cccc(OCC(=O)N(C)CC(=O)Nc2ccc(F)cc2)c1 was read as Sfp inh 20%, ALOX12 inh 3%, PLK1 PBD block 30µM* and VDR inhibitor -26%.
Screening CCOC(=O)C1(Cc2ccccc2Cl)CCN(Cc2cccnc2)CC1 returned ALOX12 inh 22%.
Screening CC(C)C[C@@H]1N[C@H](C(=O)N2CCC(CO)CC2)Cc2c[nH]c3cccc1c23 returned ALOX12 inh 14%[176 µM].
For CC(C)(C)c1cc(CN2CCCCC2)cc(C(C)(C)C)c1O the results were Sfp inh 35µM* and ALOX12 inh inconclusive.
Screening CCN1CCN(CC(=O)c2ccc(C)cc2)CC1 returned Sfp inh 79µM*, ALOX12 inh inconclusive, PLK1 PBD block 3% and VDR inhibitor 2%.
Cc1cc(O)c(C=O)c2c1C(=O)Oc1c(CO)c(O)c3c(c1O2)C(O)OC3=O (stereo not given) was read as Sfp inh 14µM*, PLK1 PBD block 7.5µM* and VDR inhibitor 18µM*.
`CCOC(=O)C1Nc2ccccc2C2C(O)C(O)CC12` (stereo not given) gave ALOX12 inh -25%, PLK1 PBD block 38µM* and VDR inhibitor -21%.
`COc1ccc(NC(=O)c2ccc3c(c2)NC(=O)CS3)cc1S(=O)(=O)Nc1ccc(Br)cc1` gave Sfp inh 18µM*, ALOX12 inh inconclusive, PLK1 PBD block inconclusive and VDR inhibitor -26%.
Screening O=C(O)c1cc(S(=O)(=O)N2CCOCC2)ccc1N1CCCCC1 returned Sfp inh 26%, ALOX12 inh -17%, PLK1 PBD block -12% and VDR inhibitor -7%.
For COc1ccc(CN2CCC(n3nccc3NC(=O)C3CCCC3)CC2)c(OC)c1 the results were Sfp inh -4%, ALOX12 inh 8%, PLK1 PBD block -5% and VDR inhibitor 3%.
`O=C1SC(SCc2ccccc2Cl)=N/C1=C\c1ccc(C(=O)O)cc1` gave Sfp inh -49%, ALOX12 inh -21%, PLK1 PBD block 17µM* and VDR inhibitor inconclusive.
Cc1nn(C)c(Oc2cccc(C(F)(F)F)c2)c1C#N was read as Sfp inh 7%, ALOX12 inh 0%, PLK1 PBD block 0% and VDR inhibitor 8%.
Cc1ccc(NC(=O)C2CCN(S(=O)(=O)c3c(C)[nH]c(=O)[nH]c3=O)CC2)cc1 was read as Sfp inh 3%, ALOX12 inh 18%, PLK1 PBD block 2% and VDR inhibitor -6%.
For CCOC(=O)c1cnc2c(C)c(Cl)ccc2c1NCCCN1CCOCC1 the results were Sfp inh 9%, ALOX12 inh 45µM*, PLK1 PBD block -8% and VDR inhibitor 2%.
For Cc1ccc2[nH]c(=O)c(C(c3nnnn3CC3CCCO3)N3CCc4ccccc4C3)cc2c1 (stereo not given) the results were Sfp inh 22µM*, ALOX12 inh -26%, PLK1 PBD block -30% and VDR inhibitor 1%.
S=c1nc(-c2ccccc2Br)[nH][nH]1 was read as Sfp inh -12%, ALOX12 inh 25µM*, PLK1 PBD block inconclusive and VDR inhibitor -2%.
Screening CCOCCCNC(=O)c1c[nH]c2ccc(OCC)cc2c1=O returned Sfp inh 15%, ALOX12 inh 15%, PLK1 PBD block 30µM* and VDR inhibitor inconclusive.
COc1ccc(OCc2cccc(C(=O)Nc3ccc(CN4CCCCC4)cc3)c2)cc1 was read as Sfp inh -18%, ALOX12 inh 22%, PLK1 PBD block 2% and VDR inhibitor 14%.
For CCNC(=O)NC(=O)COC(=O)c1ccccc1SCC(=O)NC(=O)NCC the results were Sfp inh inconclusive, ALOX12 inh 0%, PLK1 PBD block 2.7µM* and VDR inhibitor inconclusive.
For O=C(COC(=O)C1CCC(=O)N1)Nc1ccc(Oc2ccccc2)cc1 (stereo not given) the results were Sfp inh inconclusive, ALOX12 inh -16%, PLK1 PBD block -5% and VDR inhibitor 1%.
CCC(=O)c1ccc(OCC(=O)N2CCN(C(=O)c3ccccc3)CC2)cc1 was read as ALOX12 inh 17%, PLK1 PBD block 2% and VDR inhibitor -4%.
`Cc1ccc(C(=O)NCC(=O)NCC(c2ccco2)N2CCCCC2)cc1C` (stereo not given) gave ALOX12 inh 0%, PLK1 PBD block -11% and VDR inhibitor -15%.
Screening Cc1cc(O)c2c(c1O)C(=O)[C@]13C(=C2O)C(=O)[C@@H]2[C@@H](O)[C@H]1[C@@H]1[C@H](O)[C@H]3C(=O)C3=C(O)c4c(O)cc(C)c(O)c4C(=O)[C@]312 returned ALOX12 inh inconclusive, PLK1 PBD block 30µM* and VDR inhibitor -8%.
`CCC(c1nnnn1Cc1ccco1)N(CCc1ccccc1)Cc1cc2cc(C)ccc2[nH]c1=O` (stereo not given) gave Sfp inh 18µM*, ALOX12 inh -15%, PLK1 PBD block -3% and VDR inhibitor 26%.
`Cc1nn(Cc2ccccc2)c2c1C(c1ccc(Cl)cc1)C(C#N)=C(N)O2` (stereo not given) gave Sfp inh 2%, ALOX12 inh inconclusive, PLK1 PBD block 27µM* and VDR inhibitor inconclusive.
Screening COC(=O)[C@@H]1Cc2ncn(Cc3ccccc3)c2CN1S(=O)(=O)Cc1ccccc1 returned ALOX12 inh 47%[176 µM].
COc1ccc2cc(C(=O)NCC3COc4ccccc4O3)c(C)nc2c1 (stereo not given) was read as ALOX12 inh 4%.
CC1=C(Cc2cc3ccc(=O)oc3cc2O)CC(C)(C)CC1 was read as ALOX12 inh 6.3µM*.

Screens: PubChem, National Center for Advancing Translational Sciences (NCATS)
